{
  "source": "PubChem BioAssay (NCATS)",
  "note": "Records with an inconclusive call do not appear. Where a call stands in place of a potency, no number is given. Active and inactive are the calls of the source. The call rests on the fitted dose curve; in most records, active means well fitted curve in the direction sought with a large enough effect; inconclusive means small, poorly fitted or top-dose-only effect, or another doubt; inactive means no such curve, though single readings can be large; an effect the other way counts as inactive or inconclusive. Non-standard residues stand in square brackets, D forms with d. Residues, ends and D or L forms follow the SMILES beside them. *: point of attachment. Sta = CC(C)C[C@H](N)[C@@H](O)CC(=O)O; Isovaleryl = CC(C)CC(=O)*",
  "data": [
    {"test": "Quantitative High-Throughput drug screen in 47 multiple myeloma cell lines against the NCATS MIPE library collection: Karpas417_ECACC cell viability assay (AID 1918961); further: potency means the concentration at half of the fitted maximal effect", "conditions": "Karpas417 myeloma viability, CellTiter-Glo ATP luminescence, 48 h; viability (% of DMSO): at 45.8 µM (top of the series)", "outline": "(§1)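 Myeloma cell lines, 500 cells per well, exposed to MIPE 4.0 library compounds for 48 h at 37C, 5% CO2. Viability from ATP by CellTiter-Glo luminescence; normalised to DMSO (100%) and media-only (0%) wells.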", "values": [
      {"compound": "CCN(CC)CCOc1ccc(Nc2ncc3cc(-c4c(Cl)cccc4Cl)c(=O)n(C)c3n2)cc1", "Potency": "0.105 µM (active)"},
      {"compound": "Cc1nc2n(c(=O)c1CCN1CCC(c3noc4cc(F)ccc34)CC1)CCCC2", "Potency": "inactive"},
      {"compound": "Nc1cc(C(Cl)=C(Cl)Cl)c(S(N)(=O)=O)cc1S(N)(=O)=O", "Potency": "inactive"},
      {"compound": "CC(C)CC(=O)N[C@H](C(=O)N[C@H](C(=O)N[C@@H](CC(C)C)[C@@H](O)CC(=O)N[C@@H](C)C(=O)N[C@@H](CC(C)C)[C@@H](O)CC(=O)O)C(C)C)C(C)C", "note": "(Isovaleryl-VV[Sta]A[Sta]-OH)", "Potency": "inactive"},
      {"compound": "Nc1nc(N)c(N=O)c(OCC2CCCCC2)n1", "Potency": "2.64 µM (active)"},
      {"compound": "C[C@H](Cn1cnc2c(N)ncnc21)OCP(=O)(O)O", "Potency": "inactive"},
      {"compound": "O=C(c1ccccc1)c1ccc2n1CCC2C(=O)O", "note": "(centres undefined)", "Potency": "inactive"},
      {"compound": "CC[C@]1(O)C[C@H]2CN(CCc3c([nH]c4ccccc34)[C@@](C(=O)OC)(c3cc4c(cc3OC)N(C=O)[C@H]3[C@@](O)(C(=O)OC)[C@H](OC(C)=O)[C@]5(CC)C=CCN6CC[C@]43[C@@H]65)C2)C1", "Potency": "0.935 µM (active)"},
      {"compound": "Cc1cc(O)c2c(c1)C(=O)c1cc(O)cc(O)c1C2=O", "Potency": "inactive"},
      {"compound": "O=C(NCC1CCCCN1)c1cc(OCC(F)(F)F)ccc1OCC(F)(F)F", "note": "(centres undefined)", "Potency": "0.0743 µM (active)"},
      {"compound": "Nc1ccn([C@@H]2O[C@H](CO)[C@@H](O)C2O)c(=O)n1", "note": "(some centres undefined)", "Potency": "inactive"},
      {"compound": "COC(=O)C1=C(C)NC(C)=C(C(=O)OC(C)C)C1c1cccc2nonc12", "note": "(centres undefined)", "Potency": "inactive"},
      {"compound": "Cc1cc(C2CCCCC2)n(O)c(=O)c1", "Potency": "2.96 µM (active)"},
      {"compound": "COCCCOc1ccnc(CS(=O)c2nc3ccccc3[nH]2)c1C", "note": "(centres undefined)", "Potency": "inactive"},
      {"compound": "COc1cc2c(cc1OC)C1CC(=O)C(CC(C)C)CN1CC2", "note": "(centres undefined)", "Potency": "inactive"},
      {"compound": "CN(C)c1ccc(O)c2c1C[C@H]1C[C@H]3[C@H](N(C)C)C(=O)C(C(N)=O)=C(O)[C@@]3(O)C(=O)C1=C2O", "Potency": "inactive"}
    ]},
    {"test": "Quantitative High-Throughput drug screen in 47 multiple myeloma cell lines against the NCATS MIPE library collection: KHM11_PLB cell viability assay (AID 1918962); further: nearly all actives have a fitted effect of over 35% in size; further: potency means the concentration at half of the fitted maximal effect", "conditions": "KHM11 myeloma cell viability, CellTiter-Glo ATP luminescence, 48 h; series mostly up to 45.8 µM", "outline": "as §1", "values": [
      {"compound": "COc1cc2c(N3CCN(C(=O)Nc4ccc(OC(C)C)cc4)CC3)ncnc2cc1OCCCN1CCCCC1", "Potency": "8.33 µM (active)"},
      {"compound": "CCN(CC)CCOc1ccc(Nc2ncc3cc(-c4c(Cl)cccc4Cl)c(=O)n(C)c3n2)cc1", "Potency": "1.32 µM (active)"},
      {"compound": "Cc1nc2n(c(=O)c1CCN1CCC(c3noc4cc(F)ccc34)CC1)CCCC2", "Potency": "inactive"},
      {"compound": "COC(=O)N[C@H](C(=O)N[C@@H](Cc1ccccc1)[C@@H](O)CN(Cc1ccc(-c2ccccn2)cc1)NC(=O)[C@@H](NC(=O)OC)C(C)(C)C)C(C)(C)C", "Potency": "inactive"},
      {"compound": "Nc1cc(C(Cl)=C(Cl)Cl)c(S(N)(=O)=O)cc1S(N)(=O)=O", "Potency": "inactive"},
      {"compound": "CCC1=C(C)CN(C(=O)NCCc2ccc(S(=O)(=O)NC(=O)NC3CCC(C)CC3)cc2)C1=O", "note": "(centres undefined)", "Potency": "inactive"},
      {"compound": "CNC[C@H](O)c1ccc(O)c(O)c1", "Potency": "inactive"},
      {"compound": "Oc1ccc2ccccc2c1SSc1c(O)ccc2ccccc12", "Potency": "20.9 µM (active)"},
      {"compound": "CC(C)CC(=O)N[C@H](C(=O)N[C@H](C(=O)N[C@@H](CC(C)C)[C@@H](O)CC(=O)N[C@@H](C)C(=O)N[C@@H](CC(C)C)[C@@H](O)CC(=O)O)C(C)C)C(C)C", "note": "(Isovaleryl-VV[Sta]A[Sta]-OH)", "Potency": "inactive"},
      {"compound": "O=c1c(O)c(-c2cc(O)c(O)c(O)c2)oc2cc(O)cc(O)c12", "Potency": "inactive"},
      {"compound": "O=C(c1ccccc1)c1ccc2n1CCC2C(=O)O", "note": "(centres undefined)", "Potency": "8.33 µM (active)"},
      {"compound": "O=C(NCC1CCCCN1)c1cc(OCC(F)(F)F)ccc1OCC(F)(F)F", "note": "(centres undefined)", "Potency": "9.35 µM (active)"},
      {"compound": "Cc1cc(=O)oc2cc(O)ccc12", "Potency": "0.0662 µM (active)"},
      {"compound": "NC(=O)Cc1cccc(C(=O)c2ccccc2)c1N", "Potency": "inactive"},
      {"compound": "CCC(C)(Oc1ccc(C2(c3ccc(OC(C)(CC)C(=O)O)cc3)CCCCC2)cc1)C(=O)O", "note": "(centres undefined)", "Potency": "inactive"},
      {"compound": "Cc1cc(C2CCCCC2)n(O)c(=O)c1", "Potency": "4.69 µM (active)"},
      {"compound": "CC1(C)C(=O)N(CCN2CCC(C(=O)c3ccc(F)cc3)CC2)c2ccccc21", "Potency": "2.09 µM (active)"},
      {"compound": "COCCCOc1ccnc(CS(=O)c2nc3ccccc3[nH]2)c1C", "note": "(centres undefined)", "Potency": "inactive"},
      {"compound": "COc1cc2c(cc1OC)C1CC(=O)C(CC(C)C)CN1CC2", "note": "(centres undefined)", "Potency": "inactive"},
      {"compound": "O=C(NOCC1CC1)c1ccc(F)c(F)c1Nc1ccc(I)cc1Cl", "Potency": "0.0235 µM (active)"}
    ]},
    {"test": "Quantitative High-Throughput drug screen in 47 multiple myeloma cell lines against the NCATS MIPE library collection: JIM3_ECACC cell viability assay (AID 1918963; further: nearly all actives have a fitted effect of over 35% in size; further: potency means the concentration at half of the fitted maximal effect)", "conditions": "JIM3 myeloma viability, CellTiter-Glo ATP, 48 h; series mostly up to 45.8 µM", "outline": "as §1", "values": [
      {"compound": "O=C(O)CCNC(=O)c1ccc(N=Nc2ccc(O)c(C(=O)O)c2)cc1", "Potency": "inactive"},
      {"compound": "CCN(CC)CCOc1ccc(Nc2ncc3cc(-c4c(Cl)cccc4Cl)c(=O)n(C)c3n2)cc1", "Potency": "0.118 µM (active)"},
      {"compound": "Cc1nc2n(c(=O)c1CCN1CCC(c3noc4cc(F)ccc34)CC1)CCCC2", "Potency": "inactive"},
      {"compound": "COC(=O)N[C@H](C(=O)N[C@@H](Cc1ccccc1)[C@@H](O)CN(Cc1ccc(-c2ccccn2)cc1)NC(=O)[C@@H](NC(=O)OC)C(C)(C)C)C(C)(C)C", "Potency": "inactive"},
      {"compound": "Nc1cc(C(Cl)=C(Cl)Cl)c(S(N)(=O)=O)cc1S(N)(=O)=O", "Potency": "inactive"},
      {"compound": "CCC1=C(C)CN(C(=O)NCCc2ccc(S(=O)(=O)NC(=O)NC3CCC(C)CC3)cc2)C1=O", "note": "(centres undefined)", "Potency": "inactive"},
      {"compound": "CNC[C@H](O)c1ccc(O)c(O)c1", "Potency": "38.2 µM (active)"},
      {"compound": "Oc1ccc2ccccc2c1SSc1c(O)ccc2ccccc12", "Potency": "18.7 µM (active)"},
      {"compound": "CC(C)CC(=O)N[C@H](C(=O)N[C@H](C(=O)N[C@@H](CC(C)C)[C@@H](O)CC(=O)N[C@@H](C)C(=O)N[C@@H](CC(C)C)[C@@H](O)CC(=O)O)C(C)C)C(C)C", "note": "(Isovaleryl-VV[Sta]A[Sta]-OH)", "Potency": "inactive"},
      {"compound": "Oc1ccc(-c2nc(-c3ccc(F)cc3)c(-c3ccncc3)[nH]2)cc1", "Potency": "14.8 µM (active)"},
      {"compound": "CCCCCCCCCCCCCCCCCCCCCCO", "Potency": "inactive"},
      {"compound": "CS(=O)(=O)OCCCCOS(C)(=O)=O", "Potency": "inactive"},
      {"compound": "Nc1nc(N)c(N=O)c(OCC2CCCCC2)n1", "Potency": "9.35 µM (active)"},
      {"compound": "N=C(N=C(N)N)N1CCOCC1", "Potency": "inactive"},
      {"compound": "C[C@H](Cn1cnc2c(N)ncnc21)OCP(=O)(O)O", "Potency": "inactive"},
      {"compound": "O=c1c(O)c(-c2cc(O)c(O)c(O)c2)oc2cc(O)cc(O)c12", "Potency": "inactive"},
      {"compound": "O=C(c1ccccc1)c1ccc2n1CCC2C(=O)O", "note": "(centres undefined)", "Potency": "16.6 µM (active)"},
      {"compound": "Cc1cc(O)c2c(c1)C(=O)c1cc(O)cc(O)c1C2=O", "Potency": "inactive"},
      {"compound": "Nc1ccc(S(N)(=O)=O)cc1", "Potency": "inactive"},
      {"compound": "O=C(NCC1CCCCN1)c1cc(OCC(F)(F)F)ccc1OCC(F)(F)F", "note": "(centres undefined)", "Potency": "8.33 µM (active)"},
      {"compound": "Cc1cc(=O)oc2cc(O)ccc12", "Potency": "inactive"},
      {"compound": "Nc1ccn([C@@H]2O[C@H](CO)[C@@H](O)C2O)c(=O)n1", "note": "(some centres undefined)", "Potency": "inactive"},
      {"compound": "NC(=O)Cc1cccc(C(=O)c2ccccc2)c1N", "Potency": "inactive"},
      {"compound": "COc1ccc(C2(C#N)CCC(C(=O)O)CC2)cc1OC1CCCC1", "note": "(centres undefined)", "Potency": "inactive"},
      {"compound": "CCC(C)(Oc1ccc(C2(c3ccc(OC(C)(CC)C(=O)O)cc3)CCCCC2)cc1)C(=O)O", "note": "(centres undefined)", "Potency": "inactive"},
      {"compound": "Cc1cc(C2CCCCC2)n(O)c(=O)c1", "Potency": "8.33 µM (active)"},
      {"compound": "COCCCOc1ccnc(CS(=O)c2nc3ccccc3[nH]2)c1C", "note": "(centres undefined)", "Potency": "inactive"},
      {"compound": "N=C(N)c1ccc2cc(OC(=O)c3ccc(N=C(N)N)cc3)ccc2c1", "Potency": "inactive"},
      {"compound": "COc1cc2c(cc1OC)C1CC(=O)C(CC(C)C)CN1CC2", "note": "(centres undefined)", "Potency": "inactive"},
      {"compound": "O=C(NOCC1CC1)c1ccc(F)c(F)c1Nc1ccc(I)cc1Cl", "Potency": "6.62 µM (active)"},
      {"compound": "O=C(O)c1cccc(-c2noc(-c3ccccc3F)n2)c1", "Potency": "inactive"},
      {"compound": "O=C(NCCO[N+](=O)[O-])c1cccnc1", "Potency": "inactive"},
      {"compound": "Cc1c(C(=O)NN2CCCCC2)nn(-c2ccc(Cl)cc2Cl)c1-c1ccc(Cl)cc1", "Potency": "23.5 µM (active)"}
    ]}
  ]
}
